SMILES strings stand for the structures. Out of some 340,000 compounds screened, about 6,400 (1.9%) were called active. Inconclusive results (about 4%) are left out. Calls follow the shape of the dose curve; as a rule, active = well fitted falling curve with a large enough effect; inconclusive = small, poorly fitted or top-dose-only effect; inactive = no such curve, though single readings can be large or run the other way. Shown is part of a subset that was picked to be rich in actives. A call without a number means that no potency is given here.
Potency is read from the fitted curve at half-maximal effect.

The target of this assay is ATP-dependent Clp protease proteolytic subunit (Bacillus subtilis (strain 168)) (UniProt P80244). Kind of assay: qHTS Assay for Activators of ClpP. Also: the source files actives as falling curves though it sought activators and does not explain the sign; nearly all actives have a fitted effect of over 65% in size. Particulars: purified B. subtilis ClpP, FRET peptide cleavage, 20 min; series mostly up to 57.5 µM. In a few lines: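 FRET quenching reversal measured ClpP activation: 10 microg/mL B. subtilis ClpP at pH 8 with the FRET-FV decapeptide, read at 430 nm after 320 nm excitation. The 20-min minus 0-min signal was scaled between DMSO/no-enzyme wells and ADEP (5.8 microM final).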
Turning to `CCOc1ccc2[nH]c(=S)sc2c1`, the Potency result was “inactive”.
As for `O=C(CCCn1c(=O)[nH]c2cc(Cl)ccc2c1=O)NCCN1CCN(c2ccccc2)CC1`, the entry is “inactive”; as for `O=C1/C(=C/c2ccc3c(c2)OCO3)CCC/C1=C\c1ccc2c(c1)OCO2`, 28.2 µM (active); as for `Nc1nnc(SCC(=O)Nc2ccc3nc(SCC(=O)Nc4ccccc4)sc3c2)s1`, “inactive”.
As for `COc1ccc(NC(=O)C2(C)Cc3c(-c4ccc(C(N)=O)cc4)ccnc3O2)cc1` (stereo not drawn), the entry is “inactive”.
As for `COc1ccc(C(=O)N2CCC(C(=O)Nc3ccc(C)cc3)CC2)cc1`, the entry is “inactive”; as for `O=C(Oc1cccnc1)c1cc2ccccc2oc1=O`, 28.2 µM (active).
Take `O=C(COc1ccccc1[N+](=O)[O-])N/N=C/c1ccc[nH]1`: the Potency was 31.6 µM (active).
As for `CC(C)(C)c1nc2ccccc2c(=O)n1N1C(=O)c2ccccc2C1=O`, the entry is “inactive”.
As for `COc1ccc2c(c1)C(C)=CC(C)(C)N2C(=O)Nc1ccccc1`, the figure is 28.2 µM (active); as for `CCc1nc2c(OCCOc3ccccc3)cccn2c1N(C)C(=O)c1ccccc1F`, “inactive”; as for `Nc1ccccc1-c1nc2ccncc2[nH]1`, “inactive”.
With `CNCCCOc1cc2nc(N3CCCN(C)CC3)nc(NC3CCN(C)CC3)c2cc1OC` the entry was “inactive”; with `CCOCCCNC(=O)c1cc2c(=O)n3ccccc3nc2s1`, “inactive”; with `Cc1ccc(C)c(OCCC(=O)OCC(=O)c2ccc3c(c2)NC(=O)CO3)c1`, “inactive”.
Take `CCc1nc2ccc(C(=O)N3CCC(O)(Cc4ccccc4)CC3)cn2c1N(C)C(=O)Cc1ccccc1`: the Potency entry is “inactive”.
With `CC1(C)Cc2c(sc(NC(=O)C(=O)N3CCOCC3)c2C#N)CO1` the entry was “inactive”; with `O=C(CNC(=O)c1ccco1)OCC(=O)c1ccccc1`, 25.1 µM (active); with `Cc1cccnc1C(NC(=O)C1CCN(Cc2ccc(Cl)c(Cl)c2)CC1)c1ccc(Cl)cc1` (stereo not drawn), “inactive”.
As for `Cc1ccccc1S(=O)(=O)NC(=O)C1(C)CCN1C(=O)Cc1ccc(Cl)cc1Cl` (stereo not drawn), the entry is “inactive”.
Turning to `CC(=O)Nc1cccc(-c2cc3nc(NCc4cccnc4)n(C)c(=O)c3s2)c1`, the Potency entry was “inactive”.
As for `CCCCNC(=O)Cn1c(SCc2cccc(Cl)c2)nc2ccncc21`, the entry is “inactive”.
With `Cc1cc(C)cc(OCC(=O)NNC(=O)c2cc3ccccc3oc2=O)c1` the entry was “inactive”.
With `Cc1nc2ccccc2nc1CC(O)(c1ccccc1)c1ccccc1` the entry was “inactive”; with `OCCC#Cc1ccc(N2C(c3ccsc3)=Cc3ccc(F)cc3C2c2c[nH]c3ccccc23)cc1` (stereo not drawn), “inactive”.
`COc1cccc(-c2nnc(SCC(=O)N3CCC(C)CC3)o2)c1`: the Potency result was “inactive”.
As for `Cc1ccc2[nH]c3c(=O)n(Cc4ccccn4)cnc3c2c1`, the figure is 31.6 µM (active).
With `O=C(c1cccs1)N1C[C@H](n2cc(C3CC3)nn2)[C@@H](O)C[C@@H]1c1ccccc1`, the Potency entry is “inactive”.
Turning to `S=C(NCCc1ccccc1)NCc1ccccc1Cl`, the Potency entry is “inactive”.
As for `CC(C)c1cccc(-c2csc(C(O)c3ccccc3)n2)c1` (stereo not drawn), the entry is “inactive”.
With `Cc1cc(=O)oc2cc(OC(C)C(=O)NCCc3ccc(S(N)(=O)=O)cc3)ccc12` (stereo not drawn) the entry was “inactive”; with `CCOc1ccc(NC(=O)CSc2nnc3c(n2)[nH]c2ccc(S(=O)(=O)N4CCOCC4)cc23)cc1`, “inactive”; with `c1ccc(-c2c[nH]c(-c3ccccc3)c2)cc1`, 20 µM (active).
As for `O=C1O/C(=C\c2ccc(O)cc2)C(O)=C1c1ccc(O)cc1`, the entry is “inactive”.
For `COc1ccc(NC(=O)CN2CCN(S(=O)(=O)c3ccc(F)cc3)CC2)cc1Cl`, the Potency result is “inactive”.
As for `CC(C)C[C@@H](COCc1ccc(Cl)cc1)N1CCN(C(=O)c2ccc(Cl)cc2Cl)CCC1=O`, the entry is “inactive”.
As for `COc1cccc2c(C)c(C(=O)O)[nH]c12`, the figure is 25.1 µM (active); as for `COc1cccc(CNc2nc(NCc3cccs3)nc3ccsc23)c1`, “inactive”.
For the compound `CCN1C(=O)[C@H]2[C@@H](c3ccc(-c4ccc(OC)cc4)cc3)N[C@@](Cc3ccccc3)(C(=O)OC)[C@H]2C1=O`, the Potency result is “inactive”.
With `O=C(Nc1cc(Br)ccc1F)c1nc[nH]c1C(=O)NCc1ccccc1`, the Potency entry was “inactive”.
With `CCN(CC)C(=O)C1=C(C)N(Cc2ccc(OC)cc2)C(=O)C(CC(=O)NCc2ccco2)C1` (stereo not drawn) the entry was “inactive”; with `N#Cc1ccccc1-n1c(N)c(C(=O)N2CCCC2)sc1=S`, “inactive”; with `Clc1ccc(Cc2nnc(-c3cccs3)o2)cc1`, “inactive”.
As to `O=c1cc(CN2CCCCCCC2)c2c(ccc3ccccc32)o1`, the Potency entry was “inactive”.
On to `CC(C)Cc1ccc(-c2cc3nc(NCc4cccc(Cl)c4)ccn3n2)cc1`, for which the Potency result is “inactive”.
With `CCCCN(C=O)c1c(CC)nc2c(OCc3ccccc3C(=O)OC)cccn12` the entry was “inactive”; with `CCC(C)(C)NC(=O)C(c1ccc(O)cc1)N(C(=O)Cn1nnc2ccccc21)c1ccc(NC(C)=O)cc1` (stereo not drawn), “inactive”.
As for `COc1ccc(Cn2ccn(CC(=O)Nc3cc(C)ccc3C)c(=O)c2=O)cc1`, the Potency result was “inactive”.
With `COCc1cccc(-c2csc(C(O)c3ccc(F)cc3)n2)c1` (stereo not drawn) the entry was “inactive”; with `CCn1nc(C(=O)NNS(=O)(=O)c2cc(/C=C/C(=O)O)cc(OC)c2OC)c2ccccc2c1=O`, 5.62 µM (active).
With `CCN(CC)S(=O)(=O)c1ccc(NC(=O)CN(c2cccc(F)c2)S(C)(=O)=O)cc1` the entry was “inactive”.
As for `OCCc1ccc(NCCc2ccco2)cc1`, the entry is “inactive”; as for `CC1=C(C)CC2C(=O)N(c3cccc4ccccc34)C(=O)C2C1` (stereo not drawn), “inactive”; as for `COc1ccc(-c2ccc3[nH]c4c(c3c2)CCN2C[C@H]3[C@H](C)ON(C)[C@H]3C[C@@H]42)cc1`, “inactive”.
For `O=C(c1ccc(CSc2ccccc2)cc1)N1CCCCCC1`, the Potency entry is “inactive”.
As for `CC(C)c1cc(Cn2c3ccccc3c(=O)n2C(C)Cn2cc(C3CC3)nn2)on1` (stereo not drawn), the entry is “inactive”; as for `Cc1occc1C(=O)Nc1cccc(S(=O)(=O)N2CCOCC2)c1`, “inactive”; as for `Cc1ccc(N2CC(C(=O)N3CCC4(CC3)CC(=O)c3ccccc3O4)CC2=O)cc1C` (stereo not drawn), 28.2 µM (active).
With `O=C(NCCCN1CCOCC1)c1cn(-c2ccccc2)nc1-c1ccc(F)cc1` the entry was “inactive”; with `O=C(NCc1ccco1)c1cnn2c(C(F)(F)F)cc(-c3ccco3)nc12`, “inactive”.
As for `CCSc1nc(-c2ccc(OC)cc2)cc(-c2ccc(OC)cc2)c1C#N`, the figure is 22.4 µM (active); as for `O=C(c1ccccc1)N1CCN(c2cc(-c3ccccc3)nc3cc(-c4cccc(Cl)c4)nn23)CC1`, “inactive”; as for `O=C(CSCc1cccs1)N1CCCC1`, “inactive”.
Consider `CC1(C(=O)NCc2ccc(F)c(F)c2)Cc2c(-c3ccc4c(c3)OCO4)ccnc2O1` (stereo not drawn), for which the Potency entry is “inactive”.
With `COc1cccc2c(=O)n(CC(=O)N3CCCCCC3)ccc12` the entry was “inactive”.
Consider `C=C1C(=O)[C@]23C[C@H]1CCC2[C@@]1(C)C(C[C@@H]3O)[C@](C)(C(=O)O)CC[C@@H]1O` (stereo partly drawn), for which the Potency result is “inactive”.
With `CN1OC[C@@H]2CN(C(=O)c3cccnc3)[C@H](c3ccc(N4CCCCC4)cc3)C[C@@H]21` the entry was “inactive”; with `CC1(C(=O)NS(=O)(=O)c2cccc(F)c2)CCN1C(=O)c1cccc2ccccc12` (stereo not drawn), “inactive”.
With `Cc1ccc(S(=O)(=O)N2CCN(c3ccccc3)CC2)cc1C` the figure was 17.8 µM (active).
With `O=C(COC(=O)/C=C/c1ccc(Cl)cc1)NC1CCS(=O)(=O)C1` (stereo not drawn) the entry was “inactive”; with `O=C(NCc1ccccc1Cl)c1csc([C@@H]2O[C@H](CO)[C@@H](O)[C@H]2O)n1`, “inactive”.
Consider `CCN1C(=O)[C@H]2[C@@H](c3ccc(C(F)(F)F)cc3)N[C@]3(CCCN(Cc4ccc(Br)cc4)C3=O)[C@H]2C1=O`, for which the Potency result is “inactive”.
As for `COc1ccc(NC(=O)C2Cc3c(-c4ccc5c(c4)OCO5)ccnc3O2)cn1` (stereo not drawn), the entry is “inactive”; as for `CCOc1ccc(CNC(=O)C2CCC(=O)N2C2CCCC2)cc1OC` (stereo not drawn), “inactive”; as for `Cc1nc(-c2ccccc2)sc1-c1nc(-c2ccccc2)ncc1S(=O)(=O)c1ccccc1`, 31.6 µM (active).
As for `Cc1cccc(CN2CCN(C3CN(Cc4cn(Cc5ccccc5F)nn4)S(=O)(=O)C3)CC2)c1` (stereo not drawn), the entry is “inactive”.
As for `NC(c1csc(NC(=O)Nc2cccc(C(F)(F)F)c2)n1)C1CCCCC1` (stereo not drawn), the entry is “inactive”.
As for `Cc1ccc(C(=O)/C=C/c2c(C)nn(-c3ccccc3)c2Cl)cc1`, the Potency was 6.31 µM (active).
As for `O=[N+]([O-])c1cc(C(F)(F)F)ccc1NN=C1CCCC1`, the figure is 31.6 µM (active); as for `C(=Nc1ccc(/C=C/c2ccnc3ccccc23)cc1)c1cc2c3c(c1)CCCN3CCC2`, “inactive”.
Take `N#Cc1cccc(NC(=O)c2cc(C3CCCCN3C(=O)CCc3ccccc3)on2)c1` (stereo not drawn): the Potency entry is “inactive”.
Consider `CN(C(=O)CN1CCN(c2cc(-c3ccc(OCc4ccccc4)cc3)ncn2)CC1)c1ccccc1`, for which the Potency entry was “inactive”.
With `Cc1cccc(C(=O)Nc2ccc(-c3nc4ncccc4o3)cc2C)c1` the figure was 35.5 µM (active); with `CCCCC(=O)N(C)c1c(CC)nc2c(OCc3ccc(S(C)(=O)=O)cc3)cccn12`, “inactive”.
With `CN(/N=C/c1ccccc1)C(=S)c1ccccc1` the entry was “inactive”; with `N#Cc1c(-c2ccc(F)cc2)nc(-c2ccccc2)[nH]c1=O`, “inactive”.
With `CCOC(=O)C1CCCN(C(=O)c2ccc(N(C)C)cc2)CC1` (stereo not drawn) the entry was “inactive”.
For the compound `O=C(COC(=O)c1ccccc1OCCOc1ccccc1)Nc1cccc(Br)c1`, the Potency entry was “inactive”.
Turning to `O=C(CCC1N=C2c3ccccc3N=C(SCc3ccccc3F)N2C1=O)NCCc1ccccc1` (stereo not drawn), the Potency result was “inactive”.
In the case of `COc1ccc(CCNC(=O)Nc2ccc3c(c2)c(=O)n(C)n3C)cc1OC`, the Potency entry is “inactive”.
As for `CCc1nc2ccc(C(=O)NC3CCN(Cc4ccccc4)CC3)cn2c1N(C)CCN1CCOCC1`, the entry is “inactive”.
Take `CC(C)(C)c1nc(NCC2CCCO2)c2nnn(Cc3ccccc3)c2n1` (stereo not drawn): the Potency result was “inactive”.
As for `O=C1CC(c2ccccc2)CC2=C1C(c1ccco1)n1nc(C(F)(F)F)nc1N2` (stereo not drawn), the entry is “inactive”; as for `CCOC(=O)[C@]12CCCC=C1N(CCC1=CCCCC1)C(=O)[C@H](CC(=O)N1CCSCC1)C2`, “inactive”; as for `COc1ccc(CCNC(=O)c2ccc3c(c2)sc2nc(-c4ccc(C)cc4)cn23)cc1OC`, 3.16 µM (active).
With `CCCNC(=O)C1(C)CCN1C(=O)C1(c2ccccc2)CC1` (stereo not drawn) the entry was “inactive”; with `CC(=O)c1ccc(S(=O)(=O)N2CCN(c3nc4c(C)c(C)ccc4cc3C#N)CC2)cc1`, “inactive”.
In the case of `COc1ccccc1CC(=O)Nc1ccc([N+](=O)[O-])cc1OC`, the Potency was 7.08 µM (active).
As for `CCCCN1C(=O)C(CC(=O)NCc2cccs2)CC(C(=O)N2CCCCCC2)=C1C` (stereo not drawn), the entry is “inactive”.
As for `Cc1ccc(Cn2cc(CN3CC(N4CCN(C)CC4)CS3(=O)=O)nn2)cc1` (stereo not drawn), the entry is “inactive”.
As for `O=C(C(=O)N1CCN(c2ccccc2)CC1)c1ccc2c(c1)OCO2`, the entry is “inactive”; as for `CCc1c(C)nc2cc(C)[nH]n2c1=O`, 22.4 µM (active); as for `COc1ccc(-c2cc(NC=O)c3ncc(-c4ccccc4)n3c2)cc1OC`, “inactive”.

The values are drawn from PubChem BioAssay AID651965 (National Center for Advancing Translational Sciences (NCATS), 2013).
